According to PubChem BioAssay (Tox21):
Records with an inconclusive call do not appear. The source made the active and inactive calls. Unless noted, calls come from the whole dose curve; as a rule, active = well fitted curve in the direction sought with a large enough effect in the repeat runs; inconclusive = weak or mixed curves; inactive = no such curve, though single readings can be large; an effect the other way counts as inactive or inconclusive.

Key:
[1] = qHTS assay to identify aromatase inhibitors - cell viability counter screen (AID 743084);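 note: cells stimulated with testosterone during compound exposure; nearly all actives have a fitted effect of over 55% in size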
[2] = qHTS assay to identify small molecule that activate the aryl hydrocarbon receptor (AhR) signaling pathway - cell viability counter screen (AID 743086);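 note: HepG2 liver cells carrying the AhR DRE luciferase reporter; series mostly up to about 70 µM; nearly all actives have a fitted effect of over 45% in size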
How it was run: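 HepG2-AhR-luc (HG2L7.5c1) cells, 4000/well, were preincubated 5 h at 37C, exposed to compound in qHTS format for 24 hr at 37C, then given CellTiter-Fluor for 30 min; viability was read as fluorescence in the reporter wells.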

[3] = biological target: Peroxisome proliferator-activated receptor gamma (Homo sapiens) (UniProt P37231); test: qHTS assay to identify small molecule agonists of the peroxisome proliferator-activated receptor gamma (PPARg) signaling pathway (AID 743094; active = well fitted activation curve with a large enough effect in the signal ratio in the repeat runs, not every such curve was filed as active; the % refers to the signal ratio)
How it was run: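 Beta-lactamase FRET fluorescence was the read-out after a 1 h room-temperature substrate step, following 17 h compound treatment at 37C of HEK293H cells expressing a UAS-driven bla reporter responsive to PPARg.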

[4] = biological target: Peroxisome proliferator-activated receptor gamma (Homo sapiens) (UniProt P37231); test: qHTS assay to identify small molecule antagonists of the peroxisome proliferator-activated receptor gamma (PPARg) signaling pathway (AID 743191; calls by dose curve; note: series mostly up to about 63 µM; nearly all actives have a fitted effect of over 30% in size)
How it was run: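 GeneBLAzer PPARg UAS-bla HEK293H cells carrying a UAS-driven beta-lactamase reporter were plated at 3000 cells/well, preincubated 5 h at 37C, then given compound for 17 h at 37C; LiveBLAzer B/G FRET substrate was read after 1 h at room temperature.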

[5] = qHTS assay to identify small molecule antagonists of the peroxisome proliferator-activated receptor gamma (PPARg) signaling pathway - cell viability counter screen (AID 743194); details: Potency: co-treated with 50 nM rosiglitazone; note: nearly all actives have a fitted effect of over 55% in size
How it was run: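 PPARg-UAS-bla HEK293H cells were plated, rested 5 h at 37 C, then treated with compounds plus rosiglitazone (50 nM final) for 17 h at 37 C; viability was then read by CellTiter-Glo luminescence after 30 min at room temperature.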

[6] = qHTS assay for small molecule agonists of the antioxidant response element (ARE) signaling pathway (AID 743202; active = well fitted activation curve with a large enough effect in the signal ratio in the repeat runs, not every such curve was filed as active; the % refers to the signal ratio)
How it was run: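 Read-out: LiveBLAzer B/G FRET substrate fluorescence after 2 h at room temperature, following 16 h compound treatment at 37 C of HepG2 cells carrying an ARE-driven beta-lactamase reporter.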

[7] = qHTS assay for small molecule agonists of the antioxidant response element (ARE) signaling pathway - cell viability counter screen (AID 743203; calls by dose curve; note: nearly all actives have a fitted effect of over 55% in size)
How it was run: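 HepG2 cells carrying ARE-driven beta-lactamase; 2,000 cells/well; 5 hrs plating; compound pinned from DMSO; 16 hrs 37C/5% CO2; CellTiter-Glo added; 30 min RT; luminescence.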

[8] = qHTS assay for small molecule activators of the heat shock response signaling pathway - cell viability counter screen (AID 743209); note: nearly all actives have a fitted effect of over 50% in size
How it was run: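 Luminescence from CellTiter-Glo, added after the beta-lactamase FRET read, gave the viability signal. Cells were HSE-bla HeLa treated with DMSO-dissolved compounds for 5 h at 37 C following overnight plating.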

[9] = qHTS assay for small molecule activators of the heat shock response signaling pathway (AID 743210; active = well fitted activation curve with a large enough effect in the signal ratio in the repeat runs, with a control signal flat, not every such curve was filed as active; the % refers to the signal ratio; note: series mostly up to about 63 µM)
How it was run: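 HSE-bla HeLa cells (beta-lactamase reporter under heat shock response elements) were exposed to compounds for 5 h at 37 C, then loaded with LiveBLAzer B/G FRET substrate for 2.5 h at room temperature before fluorescence reading.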

[10] = qHTS assay to identify small molecule agonists of the peroxisome proliferator-activated receptor delta (PPARd) signaling pathway - cell viability counter screen (AID 743211); note: nearly all actives have a fitted effect of over 55% in size
How it was run: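 PPARd-bla HEK293H cells (UAS-beta-lactamase reporter) were treated with compounds for 17 h at 37 C. Viability was then read in the same wells by CellTiter-Glo luminescence after 30 min at room temperature.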

[11] = qHTS assay to identify small molecule antagonists of the peroxisome proliferator-activated receptor delta (PPARd) signaling pathway - cell viability counter screen (AID 743213); note: nearly all actives have a fitted effect of over 50% in size
How it was run: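 Same-well viability: cells pre-incubated 5 h, dosed with compound plus 300 nM L165041, kept 17 h at 37 C, FRET substrate 2 h RT, then CellTiter-Glo 30 min RT and luminescence.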

[12] = qHTS assay to identify small molecule agonists of the farnesoid-X-receptor (FXR) signaling pathway - cell viability counter screen (AID 743218); note: nearly all actives have a fitted effect of over 45% in size
How it was run: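 HEK 293T FXR-bla cells; 5 h pre-incubation, 16 h compound exposure at 37 C; LiveBLAzer substrate 2 h RT, then CellTiter-Glo 30 min RT, luminescence.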

[13] = qHTS assay to identify small molecule antagonists of the farnesoid-X-receptor (FXR) signaling pathway - cell viability counter screen (AID 743221; active = well fitted cell-killing curve with a large enough effect in the repeat runs, not every such curve was filed as active; note: nearly all actives have a fitted effect of over 50% in size)
How it was run: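 FXR-UAS-bla HEK 293T cells were treated with test compounds plus chenodeoxycholic acid (50 uM final) for 16 h at 37 C. Cell viability in the same wells was then read as CellTiter-Glo luminescence after 30 min at room temperature.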

[14] = biological target: Vitamin D3 receptor (Homo sapiens) (UniProt P11473); test: qHTS assay to identify small molecule agonists of the vitamin D receptor (VDR) signaling pathway (AID 743222; calls by dose curve)
How it was run: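 VDR-bla cells, 2,000/well; 4 h preincubation 37C; cpd (DMSO) 16 h; LiveBLAzer B/G substrate 2 h RT; fluorescence intensity read.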

[15] = biological target: Vitamin D3 receptor (Homo sapiens) (UniProt P11473); test: qHTS assay to identify small molecule antagonists of the vitamin D receptor (VDR) signaling pathway (AID 743223; active = well fitted inhibition curve with a large enough effect in the signal ratio in the repeat runs, not every such curve was filed as active; the % refers to the signal ratio)
How it was run: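 VDR-bla cells were plated, incubated 4 h at 37C, then given compound and 1alpha,25-dihydroxyvitamin D3 (3 nM final). After 16 h at 37C, LiveBLAzer B/G FRET substrate was added for 2 h at room temperature and fluorescence read.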

[16] = biological target: Aryl hydrocarbon receptor (Homo sapiens) (UniProt P35869); test: qHTS assay to identify small molecule that activate the aryl hydrocarbon receptor (AhR) signaling pathway (AID 743085);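 note: HG2L7.5c1 human HepG2 liver cells with stably integrated DRE-driven firefly reporter; series mostly up to about 70 µM; nearly all actives have a fitted effect of over 15% in size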
How it was run: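 HepG2 cells (HG2L7.5c1) stably carrying a firefly luciferase reporter driven by 20 dioxin responsive elements were exposed to compound for 24 h at 37C after a 5 h settling period; luminescence rise (ONE-Glo) indicated activation.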

[17] = biological target: Bile acid receptor (Homo sapiens) (UniProt Q96RI1); test: qHTS assay to identify small molecule antagonists of the farnesoid-X-receptor (FXR) signaling pathway (AID 743217; active = well fitted inhibition curve with a large enough effect in the signal ratio in the repeat runs, not every such curve was filed as active; the % refers to the signal ratio)
How it was run: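 HEK 293T FXR-UAS-bla, 5000 cells/well; compound + CDCA 50 uM final; 16 h, 37 °C; B/G FRET substrate 2 h RT; fluorescence.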

[18] = biological target: Bile acid receptor (Homo sapiens) (UniProt Q96RI1); test: qHTS assay to identify small molecule agonists of the farnesoid-X-receptor (FXR) signaling pathway (AID 743220; active = well fitted activation curve with a large enough effect in the signal ratio in the repeat runs, not every such curve was filed as active; the % refers to the signal ratio)
How it was run: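 Beta-lactamase reporter under UAS control in GeneBLAzer FXR HEK 293T cells (5000/well) measured with LiveBLAzer FRET substrate after 2 h at room temperature. Compound exposure lasted 16 h at 37C.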

[19] = biological target: Peroxisome proliferator-activated receptor delta (Homo sapiens) (UniProt Q03181); test: qHTS assay to identify small molecule agonists of the peroxisome proliferator-activated receptor delta (PPARd) signaling pathway (AID 743212; calls by dose curve)
How it was run: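 GeneBLAzer PPARd UAS-bla HEK293H cells (beta-lactamase reporter under UAS control), plated and rested 5 h at 37 C, then exposed to compounds in DMSO at 37 C; LiveBLAzer B/G FRET substrate added, 2 h room temperature, fluorescence read.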

[20] = biological target: Peroxisome proliferator-activated receptor delta (Homo sapiens) (UniProt Q03181); test: qHTS assay to identify small molecule antagonists of the peroxisome proliferator-activated receptor delta (PPARd) signaling pathway (AID 743215; active = well fitted inhibition curve with a large enough effect in the signal ratio in the repeat runs, not every such curve was filed as active; the % refers to the signal ratio;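 note: cells stimulated with agonist L165041 at 300 nM final during compound exposure; series mostly up to about 62 µM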)
How it was run: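 Read-out is beta-lactamase FRET fluorescence, measured 2 h after substrate addition at room temperature. Beforehand, UAS-bla HEK293H cells carrying the PPARd reporter were exposed to compounds with L165041 at 300 nM final for 17 h at 37 C.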

Measured: Potency

Sequence of Aryl hydrocarbon receptor (Homo sapiens) (P35869 whole entry, looked up): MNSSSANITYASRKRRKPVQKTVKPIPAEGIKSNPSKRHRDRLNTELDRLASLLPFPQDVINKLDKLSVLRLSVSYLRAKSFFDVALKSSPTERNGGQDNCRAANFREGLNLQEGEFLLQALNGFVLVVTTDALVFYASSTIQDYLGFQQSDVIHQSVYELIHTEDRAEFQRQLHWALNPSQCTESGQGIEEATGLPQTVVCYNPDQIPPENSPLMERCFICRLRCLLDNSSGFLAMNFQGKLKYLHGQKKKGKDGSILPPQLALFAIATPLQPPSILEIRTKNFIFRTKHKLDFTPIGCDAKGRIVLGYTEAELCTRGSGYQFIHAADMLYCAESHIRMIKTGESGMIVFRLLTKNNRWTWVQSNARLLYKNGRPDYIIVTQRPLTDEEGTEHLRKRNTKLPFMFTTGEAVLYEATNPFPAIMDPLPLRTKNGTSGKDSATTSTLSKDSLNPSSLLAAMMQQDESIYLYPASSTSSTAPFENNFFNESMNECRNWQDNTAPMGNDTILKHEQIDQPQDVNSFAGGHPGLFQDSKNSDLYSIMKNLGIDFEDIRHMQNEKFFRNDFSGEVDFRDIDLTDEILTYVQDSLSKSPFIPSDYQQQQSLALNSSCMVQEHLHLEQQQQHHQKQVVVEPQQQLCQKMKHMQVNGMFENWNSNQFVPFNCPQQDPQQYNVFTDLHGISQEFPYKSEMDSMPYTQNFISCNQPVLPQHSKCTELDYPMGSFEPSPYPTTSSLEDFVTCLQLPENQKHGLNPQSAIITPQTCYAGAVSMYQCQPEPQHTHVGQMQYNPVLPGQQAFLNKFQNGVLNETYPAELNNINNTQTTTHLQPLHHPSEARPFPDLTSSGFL
Sequence of Vitamin D3 receptor (Homo sapiens) (P11473 whole entry, looked up): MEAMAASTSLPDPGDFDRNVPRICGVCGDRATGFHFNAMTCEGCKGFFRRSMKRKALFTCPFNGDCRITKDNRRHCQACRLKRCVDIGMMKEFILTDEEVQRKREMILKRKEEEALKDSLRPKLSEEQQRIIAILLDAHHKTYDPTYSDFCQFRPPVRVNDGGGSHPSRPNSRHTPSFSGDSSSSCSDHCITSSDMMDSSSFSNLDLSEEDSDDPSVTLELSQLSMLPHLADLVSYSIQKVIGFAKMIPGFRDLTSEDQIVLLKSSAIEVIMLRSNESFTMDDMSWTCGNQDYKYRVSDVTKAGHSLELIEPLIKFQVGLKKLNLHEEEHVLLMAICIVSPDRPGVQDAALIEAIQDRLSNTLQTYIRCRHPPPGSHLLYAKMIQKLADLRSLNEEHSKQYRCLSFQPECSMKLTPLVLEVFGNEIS
Sequence of Peroxisome proliferator-activated receptor gamma (Homo sapiens) (P37231 whole entry, looked up): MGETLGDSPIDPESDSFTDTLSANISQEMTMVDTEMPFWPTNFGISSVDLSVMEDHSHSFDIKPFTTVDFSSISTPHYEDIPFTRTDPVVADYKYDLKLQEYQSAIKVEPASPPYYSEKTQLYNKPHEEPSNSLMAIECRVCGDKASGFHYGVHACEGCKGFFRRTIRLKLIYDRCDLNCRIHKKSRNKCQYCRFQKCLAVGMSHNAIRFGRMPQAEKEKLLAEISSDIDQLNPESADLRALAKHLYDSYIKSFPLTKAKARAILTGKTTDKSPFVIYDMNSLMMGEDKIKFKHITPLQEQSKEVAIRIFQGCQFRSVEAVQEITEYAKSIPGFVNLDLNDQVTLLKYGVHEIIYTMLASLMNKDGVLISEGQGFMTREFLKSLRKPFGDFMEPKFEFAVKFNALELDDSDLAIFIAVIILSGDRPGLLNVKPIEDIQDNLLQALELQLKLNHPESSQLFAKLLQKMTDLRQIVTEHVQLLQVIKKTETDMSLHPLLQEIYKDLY
Sequence of Bile acid receptor (Homo sapiens) (Q96RI1 whole entry, looked up): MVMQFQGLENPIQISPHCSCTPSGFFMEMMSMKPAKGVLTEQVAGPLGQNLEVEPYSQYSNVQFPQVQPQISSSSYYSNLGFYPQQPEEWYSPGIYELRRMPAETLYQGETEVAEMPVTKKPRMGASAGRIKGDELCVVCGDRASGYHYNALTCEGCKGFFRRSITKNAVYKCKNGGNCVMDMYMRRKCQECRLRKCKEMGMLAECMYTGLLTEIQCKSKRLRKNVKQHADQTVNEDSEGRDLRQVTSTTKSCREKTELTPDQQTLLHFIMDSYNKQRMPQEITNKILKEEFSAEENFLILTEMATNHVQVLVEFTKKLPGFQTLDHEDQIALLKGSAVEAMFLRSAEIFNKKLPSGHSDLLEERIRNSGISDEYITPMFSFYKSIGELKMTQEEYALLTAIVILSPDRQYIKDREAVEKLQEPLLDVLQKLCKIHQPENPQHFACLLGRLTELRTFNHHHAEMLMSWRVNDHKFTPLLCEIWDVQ
Sequence of Peroxisome proliferator-activated receptor delta (Homo sapiens) (Q03181 whole entry, looked up): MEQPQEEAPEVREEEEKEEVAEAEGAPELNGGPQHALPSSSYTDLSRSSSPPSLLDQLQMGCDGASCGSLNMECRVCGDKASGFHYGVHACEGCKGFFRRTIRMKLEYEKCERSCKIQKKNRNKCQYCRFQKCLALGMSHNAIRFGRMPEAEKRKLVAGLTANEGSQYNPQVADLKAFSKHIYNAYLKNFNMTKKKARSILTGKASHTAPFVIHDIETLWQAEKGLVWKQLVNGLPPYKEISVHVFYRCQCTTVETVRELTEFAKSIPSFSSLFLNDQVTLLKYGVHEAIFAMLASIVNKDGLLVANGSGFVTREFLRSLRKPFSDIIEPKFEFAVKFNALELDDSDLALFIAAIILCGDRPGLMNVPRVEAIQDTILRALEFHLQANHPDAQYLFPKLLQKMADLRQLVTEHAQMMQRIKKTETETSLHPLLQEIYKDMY

CNC(=O)O/N=C(/CSC)C(C)(C)C
inactive: [1] | [2] | [3] | [4] | [5] | [6] | [7] | [8] | [9] | [10] | [11] | [12] | [13] | [14] | [15]

Cc1ccc(S(=O)(=O)N[C@@H](CCCCN)C(=O)CCl)cc1
inactive: [16] | [4] | [5] | [6] | [7] | [8] | [10] | [11] | [17] | [12] | [18] | [13]

CC[C@@H](CO)NC(=O)[C@@H]1C=C2c3cccc4c3c(cn4C)C[C@H]2N(C)C1
inactive: [2] | [5] | [6] | [7] | [8] | [9] | [10] | [19] | [11] | [20] | [17] | [12] | [18] | [13] | [14] | [15]

CC(C)(N)Cc1ccccc1Cl
inactive: [5] | [8] | [9] | [10] | [11] | [20] | [17] | [12] | [18] | [13] | [15]

CCN1CCCC1CNC(=O)C(O)(c1ccccc1)c1ccccc1 (configuration not stated)
inactive: [5] | [7] | [8] | [9] | [10] | [11] | [17] | [12] | [18] | [14] | [15]

CC(Cc1ccccc1)NCCn1cnc2c1c(=O)n(C)c(=O)n2C (configuration not stated)
inactive: [16] | [3] | [4] | [5] | [6] | [7] | [8] | [9] | [10] | [11] | [12] | [13] | [14] | [15]

CC(Cc1ccccc1)NCCCCl (configuration not stated)
inactive: [5] | [6] | [7] | [8] | [9] | [10] | [19] | [20] | [17] | [12] | [18] | [13] | [14] | [15]

O=[N+]([O-])CCO
inactive: [16] | [2] | [3] | [5] | [7] | [8] | [10] | [12]

CCC(C)C(C)(COC(N)=O)COC(N)=O (configuration not stated)
inactive: [5] | [6] | [7] | [8] | [9] | [10] | [11] | [12] | [13]

C=CCC1(C(C)CC)C(=O)NC(=O)NC1=O (configuration not stated)
inactive: [4] | [5] | [7] | [8] | [10] | [19] | [11] | [20] | [12] | [13] | [14] | [15]

C[C@H](CN1CCOCC1)C(C(=O)N1CCCC1)(c1ccccc1)c1ccccc1
inactive: [1] | [3] | [5] | [6] | [7] | [8] | [9] | [10] | [19] | [11] | [20] | [12] | [18] | [13] | [14]
